Screening results as filed in PubChem BioAssay.
PfHsp40 yeast – rescue of PfHsp40-mediated yeast toxicity; S. cerevisiae expressing PfHsp40, growth rescue, ATP luminescence; growth rescue, % at 12.5 µM; 340,000 compounds, 0.68% hits; in the data active = growth rescue above about 28%, passing the limit was not always enough;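 also: yeast W303a lacking pdr1 and pdr3 grown in galactose medium; growth measured after three days at 30 °C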
Sa ugtP lethal – growth inhibition of S. aureus ugtP deletion strain | 330,000 compounds, 0.54% hits | growth inhibition, % (concentration not given with the values) | AID 1259309 | S. aureus RN4220 ugtP deletion, OD600 growth, 16 h; in the data active = growth inhibition above about 68%
Mtb hypoxia rep – inhibitors of hypoxia-regulated fluorescent reporter in Mycobacterium tuberculosis | 300,000 compounds, 0.1% hits | M. tuberculosis hypoxia-regulated fluorescent reporter, fluorescence | fluorescence inhibition, % (concentration not given with the values) | AID 1159583; in the data active = fluorescence inhibition mostly above about 23%, no sharp cut-off; inactive = mostly below about 17%
RN4220 kill – S. aureus RN4220 growth inhibition; OD600, 16 h; inhibition, % (concentration not given with the values); 330,000 compounds, 0.33% hits; in the data active = inhibition above about 85%
MazF activator – increases E. coli MazEF RNase cleavage of RNA | P0AE70 | AID 504720 | FAM/BHQ RNA-DNA oligo cleavage fluorescence, 5 h | 350,000 compounds, 0.32% hits | activation, % at 20 µM; in the data active = activation above about 50%
TcdB inh – inhibitors of Clostridioides difficile toxin B glycohydrolase; AID 652162; TcdB glycohydrolase enzymatic assay, plate reader; 350,000 compounds, 0.24% hits; P18177; inhibition, % at 9.99 µM; in the data active = inhibition above about 10%
Hits are given with their value; 0 = inactive; - = no result given; + = active, no number. Compounds with a hit are over-represented: about 1.3% of the library has one in this group of screens.

SMILES	PfHsp40 yeast	Sa ugtP lethal	Mtb hypoxia rep	RN4220 kill	MazF activator	TcdB inh
CCc1sc(N(C(=O)Cc2ccccc2)c2cccc(F)c2)nc1-c1ccc(C)cc1	0	0	0	0	0	-
CCOc1cc(C=NNC(=O)c2cccc([N+](=O)[O-])c2)ccc1OS(=O)(=O)c1ccccc1	-	99	0	0	-	-
CN1/C(=C\C=N\NC(=O)c2ccc(O)cc2)C(C)(C)c2ccccc21	0	-	-	-	0	-
COc1ccc(C=Cc2nc3sc4c(c3c(=O)o2)CCC4)cc1	-	0	0	0	-	-
CC(C)c1c(O)ccc2c1CC[C@H]1C(C)(C)CCC[C@]21C	112	-	-	-	0	0
COCCN1CC(=O)N(c2cccc(C)c2C)C(c2ccc(Cl)cc2)C1=O (configuration not stated)	0	0	0	0	0	-
O=C(Nc1n[nH]c(=S)s1)c1ccco1	0	0	0	0	0	0
O=C(CSc1nccn(-c2cccc(F)c2)c1=O)Nc1ccc(Cl)cc1F	173	0	0	0	0	0
O=S1(=O)N=C(N(CCO)N=Cc2ccccc2F)c2ccccc21	-	0	0	0	-	-
CCC(=O)/C=C1/Sc2ccc(OC)cc2N1CCO	0	0	0	0	0	0
CC1CCC(C(C)C)C(OC(=O)Cn2c(-c3ccc(F)cc3)[n+](C)c3ccccc32)C1 (configuration not stated)	0	100	-	97	0	0
CN1\C(=C/C=C/C=C/C=[N+](C)C)C(C)(C)c2ccccc21	0	0	0	0	477	0
CC(=O)NC(c1ccc(Cl)cc1Cl)c1ccc2cccnc2c1O (configuration not stated)	445	-	-	-	0	0
COc1ccc(Cl)cc1NC(=O)Cn1c(NCCO)nc2ccccc21	0	0	0	0	0	27
COc1ccc(Cl)cc1NC(=O)CC(C)=NNC(=O)Cc1ccccc1	-	0	0	0	-	-
O=C(NC[C@H]1[C@@H](c2ccccc2)[C@@H](CO)N1Cc1ccccn1)C1CC1	-	-	-	-	-	0
Cn1cc(/C=C/c2cc[n+](C)cc2)c2cc(Cl)ccc21	0	0	35	0	0	0
COc1cccc(-c2nc(OC(C)C)c3ccccc3n2)c1	0	94	-	0	0	-
COc1cc(C(=O)ON=C2C3CC4CC(C3)CC2C4)cc(OC)c1OC	324.5	0	0	0	0	0
CCOC(=O)c1ccc(NC(=O)Cn2ncc(Cl)c(Cl)c2=O)cc1	34	0	36	0	0	0
COc1ccc(CN(C)C[C@@H]2Oc3ccc(NC(=O)Cn4cnnn4)cc3C(=O)N([C@H](C)CO)C[C@H]2C)cc1	-	-	-	-	-	0
Cc1ccc(NC(=O)CSc2ccc(-c3ccccn3)nn2)c(C)c1	105	0	0	0	0	0
O=C(/C=C/c1cc(Br)ccc1O)c1ccco1	0	92	0	91	0	0
Oc1c(Cl)cc(Cl)c2c1NCCC2	87	-	-	-	0	-
Cc1nn(-c2ccc(F)cc2)c(Cl)c1/C=N/NC(=O)c1cccs1	0	-	-	-	68	-
SMILES	PfHsp40 yeast	Sa ugtP lethal	Mtb hypoxia rep	RN4220 kill	MazF activator	TcdB inh
c1ccc(C2(CN3CCNCC3CC3CCCCC3)CC2)cc1 (configuration not stated)	-	0	0	0	-	-
CN1CC[C@]23c4ccccc4NC1[C@]21CCN(C)C3Nc2ccccc21	-	0	0	0	-	-
O=C(NN=Cc1cccnc1)c1ccccc1Cl	-	0	0	0	-	-
O=[N+]([O-])c1cc(Br)c(O)c(C=NNc2nc3ccccc3s2)c1	-	84	0	0	-	-
O=C(CCN1CCCCC1)NCC[C@H]1CC[C@@H](NC(=O)C2CCCCC2)[C@H](CO)O1	-	-	-	-	-	0
COc1ccc(NC(=O)NNC(=O)c2cc3ccccc3cc2O)cc1	90	0	0	0	0	0
Cc1[nH]c2ccccc2c1C(=O)/C=C\c1ccccc1Cl	0	0	0	0	0	-
Cc1[nH]c2ccccc2c1C(=O)/C=C/c1ccccc1Cl	0	0	0	0	51	0
CCC(Oc1ccc(Br)cc1Cl)C(=O)Nc1nnc(C2CC2)s1 (configuration not stated)	60	0	0	0	0	0
O=c1c(-c2ccc(Br)cc2)[n+]([O-])c2ccccc2n1OCc1ccccn1	0	0	0	0	0	0
COc1ccc(C2CC=C(C(=O)O)C(c3ccccc3F)N2S(=O)(=O)c2ccccc2C)cc1 (configuration not stated)	-	0	0	0	-	-
COc1ccc(C2(CNC(=O)c3ccc(OC)c([N+](=O)[O-])c3)CCCCC2)cc1OC	0	0	0	0	0	12
OC(c1ccc(F)cc1)(c1ccc(F)cc1)C1CCCN1 (configuration not stated)	-	0	0	0	-	-
